# Assay results taken from PubChem BioAssay AID1532 (PCMD, 2009).
# Out of some 110,000 compounds screened, about 420 (0.38%) were called active. Cut-off read from the data, not from the text of the source: active = inhibition above about 30% (passing the limit was not always enough); inconclusive = no clear call, values can overlap the other calls. The full list was thinned out, with actives kept by preference.
# Tested on: RmlC (dTDP-4-dehydrorhamnose 3,5-epimerase) and RmlD (dTDP-4-dehydrorhamnose reductase), coupled enzyme assay
# Test: RmlC and RmlD coupled enzyme inhibitors, primary screen, biochemical, 384-well, compound mixtures, retest (AID 1532)
# Details: 384-well mixture HTS, at 5.5 µM, stronger effect = higher value
# [1] = measured here: mean retest inhibition
compound,measurement,setting,value
Cc1ccc(-c2csc(NCCc3nc4cc(Cl)c(Cl)cc4n3CCOCCO)n2)cc1,inhibition,,7.32% (inactive)
C=CCNc1nc(N)c(C(=C(C#N)C#N)c2ccccc2)s1,inhibition,"above what the read-out allows, likely interference",654% (active)
C=CCNC(=O)c1csc(-c2ccccc2)n1,inhibition,,10.9% (inactive)
CCOC(=O)CN1C(=O)N[C@@H](c2ccc(Br)cc2)C(C(C)=O)=C1C,inhibition,,-1.77% (inactive)
COC(=O)c1c(C)cc(O)c(C)c1O,inhibition,,12% (inactive)
CC(C)(C)Oc1ccccc1Nc1nc(NCCO)nc(N2CCCC2)n1,inhibition,,-10.1% (inactive)
NC1=NC[C@@H](Cc2ccc(O)cc2)N1CC1CCCCC1,inhibition,,10.2% (inactive)
C=CCOC(=O)C1=C[C@@H](c2ccccc2)C[C@@H](OCc2ccc(CO)cc2)O1,inhibition,,4.95% (inactive)
CC[C@H](C)[C@@H](C(=O)N1CCNCC1)n1cc([C@@H](N)Cc2ccc(O)cc2)nn1,inhibition,,-30% (inactive)
CC1(c2nnc(-c3ccncc3)o2)CC(c2cccnc2)=NO1 (configuration not stated),inhibition,,-44.9% (inactive)
O=C1CCC(=O)N(O)CCCCCNC(=O)CCC(=O)N(O)CCCCCNC(=O)CCC(=O)N(O)CCCCCN1,inhibition,,-1.74% (inactive)
O=C(CCS(=O)(=O)c1ccccc1)Nc1nc2c(s1)CCCC2,inhibition,,-10.7% (inactive)
Fc1ccc2nc(N3CCCCC3)sc2c1,inhibition,,-11.1% (inactive)
Fc1ccc2nc(Nc3nc4c(s3)CCCC4)sc2c1,inhibition,,35.3% (active)
same,inhibition,[1],127%
CCCCN1C(N)=NC[C@@H]1CC1CCCCC1,inhibition,,6.72% (inactive)
NC(=O)[C@H]1CC2(CC(c3cccc(NC(=O)[C@H]4CCC(=O)N4)c3)=NO2)CN1C(=O)c1ccccc1C(=O)c1ccccc1 (some centres not stated),inhibition,,20.3% (inactive)
Cc1cccc(NC(=S)NCc2ccc3[nH]c4c(c3c2)CCCC4)c1,inhibition,,-2.9% (inactive)
COc1ccc(SCCN2CCN(CC(C)C)CCC2=O)cc1,inhibition,,8.87% (inactive)
CCOC(=O)CSc1nnc(NC(=O)c2cccc(S(=O)(=O)N3CCCC3)c2)s1,inhibition,,5.07% (inactive)
COc1ccc(C(=O)Nc2nc(-c3ccc(S(=O)(=O)N4CCOCC4)cc3)cs2)cc1,inhibition,,-26.7% (inactive)
CCOC(=O)c1csc(NC(=O)c2ccc(S(=O)(=O)N3CCCC3)cc2)n1,inhibition,,96.7% (active)
same,inhibition,[1],82.9%
Cc1nc(-c2ccc(Cl)cc2)sc1C1(C)CC(c2ccccc2F)=NO1 (configuration not stated),inhibition,,7.68% (inactive)
COC(=O)C1=C[C@@H](C(=O)OC)[C@@H]2C3=C(C(=O)[C@]2(C)NC(=O)c2ccccc2)[C@H](C)n2c(=O)n(C)c(=O)n2[C@@H]3C1,inhibition,,2.28% (inactive)
O=C(C1=C[C@H](c2ccc(C(F)(F)F)cc2)C[C@H](OCc2ccc(CO)cc2)O1)N1CCN(Cc2ccccc2)CC1,inhibition,,3.78% (inactive)
CCN1C(=O)N[C@@H](c2ccccc2)C(C(=O)OC)=C1C,inhibition,,-30% (inactive)
Cc1ccc(C)c(CSc2nc(-c3ccco3)nc3c2c(=O)n(C)c(=O)n3C)c1,inhibition,,4.13% (inactive)
C/C=C(/C)C(=O)Nc1cccc(C2=NOC3(C2)C[C@@H](C(N)=O)N(C(=O)C2(C)CC2)C3)c1 (some centres not stated),inhibition,,4.45% (inactive)
NC(=O)C1=C[C@@H](c2csc3ccccc23)C[C@@H](OCc2ccc(CO)cc2)O1,inhibition,,19.8% (inactive)
CCCCCCCCCCCCN1[C@@H](CC(C)=O)c2cc(F)cc(F)c2S1(=O)=O,inhibition,,-11.3% (inactive)
COc1ccccc1C1=CC(=O)CCC1,inhibition,,7.57% (inactive)
CC1(C)C2CC[C@]3(C)C(CC=C4[C@@H]5C[C@@](C)(CO)CC[C@]5(C(=O)O)CC[C@]43C)[C@@]2(C)CC[C@@H]1O (some centres not stated),inhibition,,9.9% (inactive)
CCO[C@@H]1OC(C(=O)N2CCOCC2)=C[C@H](C)[C@H]1CCCO,inhibition,,-9.82% (inactive)
O=c1oc2cc(O)ccc2cc1-c1ccc(F)cc1,inhibition,,136% (active)
same,inhibition,[1],118%
NC(=O)CC[C@@H]1NC(=O)[C@@H]2CCCN2C(=O)c2cc([N+](=O)[O-])cc(F)c2NCCC[C@@H](C(N)=O)NC1=O,inhibition,,-71.2% (inactive)
CCOC(=O)c1sc(NC(=O)CSc2nc3c(c(=O)n2-c2ccccc2)SCC3)c(C(=O)OCC)c1C,inhibition,,-104% (inactive)
CCO[C@H]1OC(C(=O)NCc2ccccc2)=C[C@@H](c2coc3ccccc3c2=O)[C@@H]1CCCO,inhibition,,1.17% (inactive)
COC(=O)CCCC1=CC2=CC(=O)C(C)(OC(=O)c3cccs3)C(=O)C2=CN1CC1CC1 (configuration not stated),inhibition,,1.92% (inactive)
C[C@@H]1NC(=O)c2cc([N+](=O)[O-])cc(F)c2NCCC[C@@H](C(N)=O)NC(=O)[C@H](CC(N)=O)NC1=O,inhibition,,5.67% (inactive)
CCOC(=O)N1CCN(C(=O)c2cc3c(ccc4ccccc43)oc2=O)CC1,inhibition,,2.38% (inactive)
NC(=O)CC[C@@H]1NC(=O)[C@H](CO)NC(=O)c2cc([N+](=O)[O-])cc(I)c2NCC[C@@H](C(N)=O)NC1=O,inhibition,,-1.33% (inactive)
C#CCNC(=O)C1=C[C@@H](c2ccccc2)[C@H](CCCO)[C@@H](OCC)O1,inhibition,,0.66% (inactive)
Cn1ccnc1-c1nnn(-c2ccc(F)cc2)n1,inhibition,,-8.61% (inactive)
CNC(=O)c1cc2c(ccc3ccccc32)oc1=N,inhibition,,52.7% (active)
same,inhibition,[1],155%
COC(=O)COc1cccc2c(=O)n(CC(=O)NCCc3ccc(OC)c(OC)c3)ccc12,inhibition,,9.94% (inactive)
CC(=O)Nc1ccc(NC(=O)c2sc3nc4c(c(-c5ccc(C)cc5)c3c2N)CCC4)cc1,inhibition,,47.9% (active)
same,inhibition,[1],82.8%
C#CCOCCOCCOCCNc1nc(N2CCN(C(=O)[C@H](CCC(=O)O)n3cc(C(N)CO)nn3)CC2)nc(N2CCN(C(=O)[C@H](Cc3ccc(O)cc3)n3cc(C(N)[C@H](C)CC)nn3)CC2)n1 (some centres not stated),inhibition,,7.3% (inactive)
CC(C)CC(CO)N1CCN(C(=O)c2ccc(Cl)cc2Cl)CCC1=O (configuration not stated),inhibition,,-11.9% (inactive)
CC(=O)Nc1ccc(-c2cn3cccnc3n2)cc1,inhibition,,102% (active)
same,inhibition,[1],156%
Cc1c(NC(=O)c2coc(=O)c(Br)c2)c(=O)n(-c2ccccc2)n1C,inhibition,,75.6% (active)
same,inhibition,[1],104%
COc1ccc(CNC(=O)c2cc3c(=O)n4ccccc4nc3n(CC3CCCO3)c2=N)cc1 (configuration not stated),inhibition,,-12.4% (inactive)
COC(=O)Nc1c(C)n(C)n(-c2ccccc2)c1=O,inhibition,,3.72% (inactive)
COc1cc(OC)c2ccc(=O)oc2c1C(CCN1CCN(c2ccccc2)CC1)c1ccc2c(c1)OCO2 (configuration not stated),inhibition,,-3.48% (inactive)
COC(=O)C1=C(C(=O)OC)[C@@H]2N(C)c3ccccc3[C@@]23C[C@@H](C(=O)OC)N(C(C)=O)C3=N1,inhibition,,1.9% (inactive)
COc1ccc(C2/C=C\CN(CC(C)C)CC(=O)N2Cc2ccc(F)cc2)cc1 (configuration not stated),inhibition,,-6.08% (inactive)
c1ccc(-c2cn3c(n2)CCc2ccc4cccnc4c2-3)cc1,inhibition,,-52.8% (inactive)
